# Reference: PubChem BioAssay
# A number with no mark means an inactive call. The list shows a part of the results. Calls of active or inactive are those of the source.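 Rule for the calls, unless noted: active = inhibition above the mean of solvent-only control wells plus 3 SD, cutoff set per campaign (cut at about 13% in these data); inactive = the rest.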
# Legend:
# [1] = potentiators of IFN-gamma STAT1 reporter activity – cell-based, HTS, luciferase reporter, confirmation (AID 1262;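 active = activation above a set limit carried over from the earlier primary STAT1 screen, cut at about 140% in these data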;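 note: simple ratio to median IFN-gamma plus DMSO wells so 0% means no light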); conditions: NIH 3T3 STAT1-luciferase reporter, IFN-gamma potentiation, luminescence; at 5.7 µM; hits give high values; 100% = IFN-gamma EC80 alone, no compound
# [2] = enhancement of NF-kB transcriptional signalling – cell-based, HEK293T, luciferase luminescence, TNF-alpha, counter-screen for STAT1 activator project (AID 1306;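 active = activation above the mean of solvent-only control wells plus 3 SD, set per campaign, cut at about 130% in these data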;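 note: TNF-alpha given at a submaximal dose yielding about 80% of full reporter signal; values are well signal over median control so 100% means no change and 0% no light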); conditions: HEK293T NF-kB luciferase reporter, TNF-alpha stimulated, at 5.7 µM, hits give high values, 100% = TNF-alpha with vehicle only
# [3] = biological target: Signal transducer and activator of transcription 3 (Homo sapiens) (UniProt P40763); experiment: enhancers of IL-6 STAT3 transcription – U3A cells, luciferase, luminescence, counter-screen for STAT1 activator project, confirmation (AID 1316;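 active = activation above the solvent-only control well mean plus 3 SD, set per plate batch, cut at about 110% in these data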;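 note: 0% = no luminescence and 100% = median IL-6 plus DMSO wells; higher means more STAT3 reporter activation so hits are non-selective activators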); conditions: U3A cells STAT3-luciferase reporter, IL-6, luminescence; at 5.7 µM; hits give high values; 100 = IL-6 alone, no compound effect; cells lack STAT1
# [4] = tested on: DAF-12 nuclear receptor (Heterodera glycines), GAL4-LBD fusion; experiment: hgDAF-12 GAL4 fusion reporter activation, retest – cell-based, luminescence, HEK293, GAL4-LBD fusion, confirmation (AID 743050;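 active = mean activation over triplicate wells above the hit cutoff derived from the earlier primary screen, cut at about 11% in these data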;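 note: 0% = DMSO low control and 100% = 2 mM sodium butyrate high control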); conditions: HEK293 GAL4-hgDAF12 luciferase reporter, agonist mode; at 6.8 µM; hits give high values; percent of butyrate response
# [5] = biological target: Oxysterols receptor LXR-beta (Homo sapiens) (UniProt P55055); experiment: nonspecific reporter activation via LXR – cell-based, luminescence, HEK293, H. glycines campaign, counter-screen for hgDAF-12 agonist project, confirmation (AID 743051;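 active = mean activation of the triplicate above a set limit carried over from the primary screen, none filed active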); conditions: HEK293 Gal4-LXR luciferase reporter, 24 h; at 6.8 µM; hits give high values
# [6] = blockers of IL-6 STAT3 signaling – U3A cells, luciferase, luminescence, confirmation (AID 1265;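 active = inhibition above the hit cutoff computed for the primary STAT3 screen, cut at about 44% in these data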;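 note: 0% = IL-6 plus DMSO and 100% = IL-6 plus nifuroxazide control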); conditions: IL-6 STAT3 luciferase reporter, at 5.7 µM, hits give high values, cell line lacks STAT1
# [7] = inhibition of TNF-alpha-driven NF-kB transcription – cell-based, HEK293T, luciferase, TNF-alpha stimulus, counter-screen for STAT3 inhibitor project, confirmation (AID 1308); conditions: HEK293T NF-kB luciferase reporter, TNF-alpha induced; at 5.7 µM; hits give high values;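 note: 0% = TNF-alpha with DMSO and 100% = TNF-alpha with MG high control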
# [8] = inhibition of STAT1-driven transcription – cell-based, NIH 3T3, luciferase luminescence, IFN-gamma, counter-screen for STAT3 inhibitor project, confirmation (AID 1317;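 active = inhibition above the mean plus 3 SD of solvent-only control wells, limit set per screening run, cut at about 16% in these data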;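 note: 0% = DMSO with IFN-gamma and 100% = nifuroxazide control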); conditions: NIH 3T3 STAT1-luciferase reporter, IFN-gamma induced, at 5.7 µM, hits give high values
# [9] = biological target: Neuropeptide Y receptor type 2 (Homo sapiens) (UniProt P49146); experiment: human Y2 receptor positive modulation or activation – cell-based, confirmation (AID 1539; in the data active = activation above about 33%); conditions: cell-based NPY-Y2 potentiator/agonist assay; at 3.6 µM; hits give high values
# [10] = biological target: Neuropeptide Y receptor type 1 (Homo sapiens) (UniProt P25929); experiment: human Y1 receptor positive modulation or activation – cell-based, fluorescence, counter-screen for NPY-Y2 potentiator project (AID 1651; in the data active = activation above about 45%;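 note: cells stimulated with submaximal NPY then isoproterenol with phosphodiesterase inhibitor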); conditions: Y1 HEK293-CNG cells, membrane potential fluorescence; at 3.6 µM; hits give high values
# [11] = biological target: Neuropeptide Y receptor type 1 (Homo sapiens) (UniProt P25929); experiment: human Y1 receptor agonism, CNGC membrane potential – cell-based, fluorescence, selectivity assay for NPY-Y2 potentiator project (AID 1702;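 active = activation above the mean of DMSO-only control wells plus 3 SD, cut at about 18% in these data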;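 note: cells stimulated with 1 µM isoproterenol plus the PDE inhibitor Ro 20-1724; 0% = isoproterenol with DMSO and no NPY and 100% = 40 nM NPY; Y1 agonists lower the membrane potential dye signal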); conditions: HEK293 Y1-CNGC, at 3.6 µM, hits give high values
# [12] = blockers of isoproterenol-driven CNG channel signal – cell-based, HEK293-CNG parental, membrane potential fluorescence, counter-screen for NPY-Y2 potentiator project (AID 1703;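 active = inhibition above the control-well mean plus 3 SD of those wells, cut at about 22% in these data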;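 note: 0% = DMSO with isoproterenol and 100% = DMSO without isoproterenol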); conditions: isoproterenol cAMP, at 3.6 µM, hits give high values
# [13] = biological target: Neuropeptide Y receptor type 2 (Homo sapiens) (UniProt P49146); experiment: agonism at human Y2 receptor without NPY – cell-based, fluorescence, counter-screen for NPY-Y2 potentiator project (AID 1710;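 active = activation above the mean of solvent-only control wells plus 3 SD, cut at about 10% in these data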;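 note: cells stimulated by isoproterenol with no NPY added so direct agonism is tested; 0% = DMSO with isoproterenol alone and 100% = NPY at EC100 plus isoproterenol; agonism lowers probe fluorescence through less cAMP and CNG channel opening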); conditions: HEK293 Y2/CNGC cells, membrane potential fluorescence, agonist mode; at 3.6 µM; hits give high values
# [14] = tested on: transactivating tegument protein VP16 (Human herpesvirus 1); experiment: compounds suppressing VP16-driven luciferase signal – cell-based, luminescence, single concentration, counter-screen for SRC2 inhibitor project (AID 652007; in the data active = inhibition above about 36%); conditions: cell-based VP16 transactivation luciferase reporter, at 8.9 µM, hits give high values
# [15] = biological target: Nuclear receptor coactivator 2 (Homo sapiens) (UniProt Q15596); experiment: inhibition of GAL4-SRC2 driven luciferase expression – cell-based, luminescence, HEK293, triplicate, confirmation (AID 652008;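 active = mean inhibition above 46.5%, the solvent-only control mean plus 3 SD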;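 note: 0% = DMSO-treated cells and 100% = Gossypol at 36 µM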); conditions: HEK293 GAL4-SRC2 luciferase reporter, at 8.9 µM, hits give high values
# [16] = biological target: Serine protease HTRA1 (Homo sapiens) (UniProt Q92743); experiment: confirming inhibition of human HTRA1 – biochemical, fluorescence polarization, confirmation (AID 540248;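 active = mean inhibition over three repeats above a set limit taken from the earlier primary screen, cut at about 37% in these data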;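 note: 0% = HTRA1 with DMSO and 100% = wells lacking HTRA1; inhibitors block probe binding so polarization drops and inhibition rises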); conditions: recombinant HTRA1, FP-rhodamine activity-based probe, at 5.96 µM, hits give high values
# Oxysterols receptor LXR-beta (Homo sapiens), sequence (P55055 whole entry, looked up, the tested form may be a part): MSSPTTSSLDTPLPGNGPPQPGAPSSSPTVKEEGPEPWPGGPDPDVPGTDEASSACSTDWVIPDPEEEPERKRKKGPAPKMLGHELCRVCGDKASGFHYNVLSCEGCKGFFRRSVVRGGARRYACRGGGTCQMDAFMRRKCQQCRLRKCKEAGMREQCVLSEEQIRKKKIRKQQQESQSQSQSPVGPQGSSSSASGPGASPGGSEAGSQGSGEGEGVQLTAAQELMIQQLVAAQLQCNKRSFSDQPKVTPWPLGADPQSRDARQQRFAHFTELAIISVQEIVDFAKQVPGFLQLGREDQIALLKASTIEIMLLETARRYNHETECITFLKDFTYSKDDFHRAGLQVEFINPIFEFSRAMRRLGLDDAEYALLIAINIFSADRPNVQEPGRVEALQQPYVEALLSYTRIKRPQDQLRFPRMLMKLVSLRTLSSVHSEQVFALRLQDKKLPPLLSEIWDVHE
# Neuropeptide Y receptor type 2 (Homo sapiens), sequence (P49146 whole entry, looked up): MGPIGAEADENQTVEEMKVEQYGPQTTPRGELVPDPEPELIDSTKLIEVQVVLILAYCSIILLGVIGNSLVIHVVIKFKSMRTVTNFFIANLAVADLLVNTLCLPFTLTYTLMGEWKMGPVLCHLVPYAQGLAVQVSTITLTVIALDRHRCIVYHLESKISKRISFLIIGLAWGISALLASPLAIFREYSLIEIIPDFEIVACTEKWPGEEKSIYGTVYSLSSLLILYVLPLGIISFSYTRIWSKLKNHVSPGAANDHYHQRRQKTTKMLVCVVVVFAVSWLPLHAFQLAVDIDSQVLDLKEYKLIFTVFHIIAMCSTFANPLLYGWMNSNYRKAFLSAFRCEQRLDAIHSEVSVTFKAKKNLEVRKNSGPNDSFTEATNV
# Neuropeptide Y receptor type 1 (Homo sapiens), sequence (P25929 whole entry, looked up): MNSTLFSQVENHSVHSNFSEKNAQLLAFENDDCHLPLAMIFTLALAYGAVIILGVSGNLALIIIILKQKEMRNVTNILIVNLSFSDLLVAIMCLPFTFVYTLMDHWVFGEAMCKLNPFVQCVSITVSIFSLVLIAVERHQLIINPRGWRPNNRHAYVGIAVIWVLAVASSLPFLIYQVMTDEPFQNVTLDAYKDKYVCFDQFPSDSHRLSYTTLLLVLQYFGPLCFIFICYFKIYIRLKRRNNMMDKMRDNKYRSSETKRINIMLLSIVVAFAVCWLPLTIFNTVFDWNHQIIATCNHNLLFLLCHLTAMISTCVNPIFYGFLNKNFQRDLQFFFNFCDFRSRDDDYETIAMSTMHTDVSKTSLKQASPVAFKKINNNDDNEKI
# Nuclear receptor coactivator 2 (Homo sapiens), sequence (Q15596 whole entry, looked up, the tested form may be a part): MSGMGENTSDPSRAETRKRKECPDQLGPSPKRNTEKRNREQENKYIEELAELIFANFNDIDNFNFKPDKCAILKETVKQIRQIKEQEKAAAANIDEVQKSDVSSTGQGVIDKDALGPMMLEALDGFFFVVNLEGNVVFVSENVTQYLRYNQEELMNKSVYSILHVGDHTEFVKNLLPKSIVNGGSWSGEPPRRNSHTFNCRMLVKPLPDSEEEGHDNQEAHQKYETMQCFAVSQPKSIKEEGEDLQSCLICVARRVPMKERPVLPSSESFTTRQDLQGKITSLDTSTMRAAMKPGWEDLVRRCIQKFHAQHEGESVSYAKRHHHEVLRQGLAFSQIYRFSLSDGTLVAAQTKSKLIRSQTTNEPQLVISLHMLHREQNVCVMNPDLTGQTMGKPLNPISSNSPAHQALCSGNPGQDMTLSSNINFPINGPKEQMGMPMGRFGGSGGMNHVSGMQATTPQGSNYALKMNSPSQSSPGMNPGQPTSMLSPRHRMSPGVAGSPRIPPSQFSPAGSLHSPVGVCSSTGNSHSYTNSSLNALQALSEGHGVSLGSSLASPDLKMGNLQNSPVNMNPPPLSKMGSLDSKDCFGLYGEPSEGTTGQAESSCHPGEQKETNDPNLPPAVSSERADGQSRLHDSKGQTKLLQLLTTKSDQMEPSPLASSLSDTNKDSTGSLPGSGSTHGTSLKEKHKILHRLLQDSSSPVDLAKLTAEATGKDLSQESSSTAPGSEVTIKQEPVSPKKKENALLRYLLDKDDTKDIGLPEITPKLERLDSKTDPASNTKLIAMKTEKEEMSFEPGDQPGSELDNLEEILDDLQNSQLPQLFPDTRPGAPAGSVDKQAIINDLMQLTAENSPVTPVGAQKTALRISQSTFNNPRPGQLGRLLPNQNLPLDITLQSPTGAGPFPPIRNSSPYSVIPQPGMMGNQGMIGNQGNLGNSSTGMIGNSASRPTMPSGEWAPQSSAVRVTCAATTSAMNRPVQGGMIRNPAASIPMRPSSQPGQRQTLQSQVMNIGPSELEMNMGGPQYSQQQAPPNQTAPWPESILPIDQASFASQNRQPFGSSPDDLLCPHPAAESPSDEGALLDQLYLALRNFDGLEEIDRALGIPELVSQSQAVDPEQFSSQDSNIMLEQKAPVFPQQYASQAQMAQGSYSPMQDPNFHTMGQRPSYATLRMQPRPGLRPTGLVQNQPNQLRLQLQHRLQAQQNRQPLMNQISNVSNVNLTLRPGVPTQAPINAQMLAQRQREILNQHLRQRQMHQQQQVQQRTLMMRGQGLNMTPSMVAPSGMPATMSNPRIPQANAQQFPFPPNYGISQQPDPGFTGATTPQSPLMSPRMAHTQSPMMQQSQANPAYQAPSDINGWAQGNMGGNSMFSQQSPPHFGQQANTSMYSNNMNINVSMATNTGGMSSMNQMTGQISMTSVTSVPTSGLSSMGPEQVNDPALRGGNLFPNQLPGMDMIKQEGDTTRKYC
smiles,measurement,setting,value
Cc1nn(-c2ccc([N+](=O)[O-])cc2)c(N)c1-c1ccccc1,activation (% of control),[1],207% (active)
same,activation (% of control),[2],145% (active)
same,activation (% of control),[3],126% (active)
same,activation,[4],16.4% (active)
same,activation,[5],0.83%
COc1cc(/C=N/O)ccc1OCc1ccc([N+](=O)[O-])cc1,activation (% of control),[1],234% (active)
same,activation (% of control),[2],131%
same,activation (% of control),[3],123% (active)
same,activation,[4],15.5% (active)
same,activation,[5],0.71%
Cc1cccc(-n2c(O)c(C=Nc3ccccc3N)c(=O)[nH]c2=O)c1,activation (% of control),[1],127%
same,activation (% of control),[2],118%
same,activation (% of control),[3],103%
same,activation,[4],8.36%
same,activation,[5],0.33%
CN(C)S(=O)(=O)c1ccc(NC(=O)COC(=O)c2n[nH]c3ccccc23)cc1,inhibition,[6],38.2%
same,inhibition,[7],1.2%
same,inhibition,[8],8.4%
same,activation,[9],-2.42%
same,activation,[10],-36%
same,activation,[11],-29.4%
same,inhibition,[12],-6.29%
same,activation,[13],4.88%
same,inhibition,[14],-4.93%
same,inhibition,[15],16%
Cc1ccc(-c2cn3cc([N+](=O)[O-])ccc3n2)cc1,inhibition,[6],60.3% (active)
same,inhibition,[7],-3.2%
same,inhibition,[8],-77%
N#Cc1nc(COc2ccc(-c3ccccc3)cc2)oc1NCc1cccnc1,inhibition,[6],35.1%
same,inhibition,[7],2.23%
same,inhibition,[8],12.9%
CCCCOc1ccc(-c2nnc(-c3ccco3)o2)cc1,inhibition,[6],21.3%
same,inhibition,[7],-24.1%
same,inhibition,[8],-66.4%
Cc1ccc(Nc2ccccc2N)cc1,inhibition,[6],24.3%
same,inhibition,[7],22.9% (active)
same,inhibition,[8],6.8%
same,inhibition,[16],53.1% (active)
COc1ccc(NS(=O)(=O)c2ccc(NC(C)=O)cc2)cc1OC,inhibition,[6],26.4%
same,inhibition,[7],5.93%
same,inhibition,[8],17.1% (active)
O=C(Nc1nc2ccccc2s1)c1ccc2c(c1)OCO2,inhibition,[6],41.7%
same,inhibition,[7],10.6%
same,inhibition,[8],-93.8%
O=c1c2c(nc3n1CCCCC3)sc1c(O)cccc12,inhibition,[6],45.2% (active)
same,inhibition,[7],-0.37%
same,inhibition,[8],3.33%
Cn1c(SCC(=O)N2CCCc3ccccc32)nc2ccccc2c1=O,inhibition,[6],49.3% (active)
same,inhibition,[7],13.7% (active)
same,inhibition,[8],22.5% (active)
COc1ccc(C2=Nc3cc(C)ccc3OC2)cc1,inhibition,[6],19.3%
same,inhibition,[7],-18.5%
same,inhibition,[8],-114%
Cc1ccc(-c2cc(C(=O)N/N=C/C=C/c3ccco3)c3ccccc3n2)cc1C,inhibition,[6],-39.2%
same,inhibition,[7],12.6%
same,inhibition,[8],-40.9%
